Results published in the supplement of paper PMC12350171.
Structures can show the parent of a compound that is named as a salt. Values without a mark were called inactive.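 How the source made its calls: active = AUC significantly below DMSO controls by Student t-fit with adjusted P under 0.01; inactive = not significantly reduced.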

test system: Haemophilus parainfluenzae; test: growth AUC normalised to DMSO control (fraction of control); higher = less growth inhibition, active = hit call of the paper; details: 20 µM
Outline: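 After two anaerobic passages, pathogens were added at a starting OD578 of 0.01 to pre-reduced mGAM plates holding compound at 20 μM with 1% DMSO; hemin and NAD were supplemented for Haemophilus parainfluenzae. Sealed with breathable membranes, plates were read at OD578 hourly for 24 h, in three biological replicates. The trapezoidal rule, applied up to the exponential-to-stationary transition, gave the growth-curve AUC, which was normalised to DMSO controls on the same plate.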

| Compound | growth AUC normalised to DMSO control |
| --- | --- |
| COc1ccc([C@@H]2CC(=O)c3c(O)cc(O[C@@H]4O[C@H](CO[C@@H]5O[C@@H](C)[C@H](O)[C@@H](O)[C@H]5O)[C@@H](O)[C@H](O)[C@H]4O)cc3O2)cc1O [Hesperidin] | 1.07 |
| C[C@H](N)[C@H](O)c1cccc(O)c1 [Metaraminol bitartrate] | 0.968 |
| O=C(O)c1ccccc1OP(=O)(O)O [Fosfosal] | 0.998 |
| CCOC(=O)[C@H](CCc1ccccc1)N[C@H]1CCc2ccccc2N(CC(=O)O)C1=O [Benazepril hydrochloride] | 0.995 |
| CN1CCN(c2c(F)cc3c(=O)c(C(=O)O)cn4c3c2SCC4)CC1 [Rufloxacin] | 0.0692 (active) |
